Drawing on PubChem BioAssay, this text covers growth inhibition, inhibition and outcome for 19 compounds.

As usually defined, the inhibition is the relative decrease from the control value, in per cent.

Test [1] can be described thus: antimalarial activity against Dd2 strain (AID 2302;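 active = growth inhibition above 50% at the single 2 µM test dose, taken to imply half-maximal potency below 2 µM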;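 note: 0% = DMSO untreated growth and 100% = chloroquine plus artemisinin killed control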). Conditions: P. falciparum Dd2 in RBCs, LDH growth readout, 72 h; at 2 µM; hits give high values.
A short description of test [2]: HepG2 cytotoxicity, primary screen, cytotoxicity control for P. falciparum antimalarial project, cell-based, ATP luminescence (AID 2303;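 active = inhibition above 50%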;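 note: 0% = DMSO wells and 100% = digitonin-killed cells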). The conditions noted are these: HepG2 viability, 24-48 h, at 10 µM, hits give high values.
The target in test [3] is L-lactate dehydrogenase (Plasmodium falciparum (isolate CDC / Honduras)) (UniProt Q27743). Nature of the test: PfLDH activity inhibition – cell lysate, 3D7 strain, counter-screen for P. falciparum growth inhibition project (AID 2304).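 Note: 0% = vehicle and 100% = reference inhibitor.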 Conditions: P. falciparum 3D7 crude extract, LDH APAD/NBT absorbance; at 2 µM; hits give high values.
Sequence of L-lactate dehydrogenase (Plasmodium falciparum (isolate CDC / Honduras)) (Q27743 whole entry, looked up): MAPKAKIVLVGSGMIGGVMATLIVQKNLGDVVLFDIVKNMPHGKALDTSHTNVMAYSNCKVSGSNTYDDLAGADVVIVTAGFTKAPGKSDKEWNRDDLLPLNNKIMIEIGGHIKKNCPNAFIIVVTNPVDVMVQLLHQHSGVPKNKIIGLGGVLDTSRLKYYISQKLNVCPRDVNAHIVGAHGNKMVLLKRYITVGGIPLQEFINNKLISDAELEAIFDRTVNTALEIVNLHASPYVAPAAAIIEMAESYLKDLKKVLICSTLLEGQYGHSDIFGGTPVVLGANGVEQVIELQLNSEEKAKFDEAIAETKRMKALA
Test [4] can be described thus: inhibition of 3D7 malaria parasite growth – strain 3D7 (AID 2306).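 Note: 0% = DMSO wells and 100% = chloroquine plus artemisinin control wells.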 Conditions: P. falciparum 3D7 erythrocytic growth, LDH absorbance, 72 h; at 2 µM; hits give high values.
For test [5], the target named is Calcium-dependent protein kinase 1 (Plasmodium falciparum (isolate 3D7)) (UniProt P62344). In words: PfCDPK1 kinase inhibitors, biochemical, TCAMS library (AID 1159585; cut-off not given, nearly all actives have IC50 up to about 0.98 µM;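 note: inhibitors leave more ATP so luminescence rises with inhibition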). Conditions: recombinant PfCDPK1, Kinase-Glo ATP depletion luminescence.
Sequence of Calcium-dependent protein kinase 1 (Plasmodium falciparum (isolate 3D7)) (P62344 whole entry, looked up): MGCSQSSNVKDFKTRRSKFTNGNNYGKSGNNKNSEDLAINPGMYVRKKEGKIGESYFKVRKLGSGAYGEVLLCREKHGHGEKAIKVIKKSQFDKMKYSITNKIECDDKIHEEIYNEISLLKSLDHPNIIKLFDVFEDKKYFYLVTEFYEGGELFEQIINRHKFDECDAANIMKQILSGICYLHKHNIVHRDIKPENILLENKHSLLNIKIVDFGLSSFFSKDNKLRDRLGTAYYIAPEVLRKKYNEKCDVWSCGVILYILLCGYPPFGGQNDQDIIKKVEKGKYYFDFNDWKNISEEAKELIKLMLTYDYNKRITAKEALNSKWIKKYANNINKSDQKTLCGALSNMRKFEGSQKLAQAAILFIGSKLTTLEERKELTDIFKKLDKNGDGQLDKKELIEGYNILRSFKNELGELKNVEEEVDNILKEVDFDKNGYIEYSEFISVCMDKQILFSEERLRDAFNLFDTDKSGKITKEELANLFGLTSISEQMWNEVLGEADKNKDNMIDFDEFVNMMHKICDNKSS
Test [6] addresses Plasmodium falciparum protein kinase 6 (PK6, PF3D7_1337100) (UniProt Q8IDW1). In words: PfPK6 kinase inhibitors, biochemical, TCAMS library (AID 1159586). The conditions noted are these: recombinant PfPK6, Kinase-Glo ATP depletion luminescence.
Test [7] addresses Protein kinase 7 (PK7), Plasmodium falciparum 3D7 (PF3D7_0213400) (UniProt Q7YTF7). In words: inhibition of Plasmodium PK7 catalytic activity – biochemical, TCAMS antimalarial set, Kinase-Glo luminescence (AID 1159587). Conditions: recombinant PfPK7, Kinase-Glo ATP depletion luminescence. For orientation: In Kinase-Glo more light means more ATP remaining.
Test [8] concerns the target Calcium-dependent protein kinase 4 (Plasmodium falciparum (isolate 3D7)) (UniProt Q8IBS5). In words: PfCDPK4 kinase inhibitors, biochemical, TCAMS library (AID 1159588; cut-off not given, nearly all actives have IC50 up to about 0.91 µM). Conditions: recombinant PfCDPK4, Kinase-Glo ATP depletion luminescence.

Unmarked numbers belong to inactive results. For some assays here: Measured potencies and affinities stand elsewhere. The source made the active and inactive calls. Unless noted, the rule behind the calls is not given here.

Sequence of Protein kinase 7 (PK7), Plasmodium falciparum 3D7 (PF3D7_0213400) (Q7YTF7 1-343): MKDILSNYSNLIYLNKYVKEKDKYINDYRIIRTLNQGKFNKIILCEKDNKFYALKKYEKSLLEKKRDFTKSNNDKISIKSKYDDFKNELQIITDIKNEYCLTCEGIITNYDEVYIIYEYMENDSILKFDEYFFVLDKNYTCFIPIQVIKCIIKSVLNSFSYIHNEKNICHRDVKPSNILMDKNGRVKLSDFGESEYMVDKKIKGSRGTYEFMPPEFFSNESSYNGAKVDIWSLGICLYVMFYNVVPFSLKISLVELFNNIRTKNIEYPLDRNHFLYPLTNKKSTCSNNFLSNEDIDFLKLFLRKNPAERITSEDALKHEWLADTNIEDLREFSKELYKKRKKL
Sequence of Plasmodium falciparum protein kinase 6 (PK6, PF3D7_1337100) (Q8IDW1 1-305): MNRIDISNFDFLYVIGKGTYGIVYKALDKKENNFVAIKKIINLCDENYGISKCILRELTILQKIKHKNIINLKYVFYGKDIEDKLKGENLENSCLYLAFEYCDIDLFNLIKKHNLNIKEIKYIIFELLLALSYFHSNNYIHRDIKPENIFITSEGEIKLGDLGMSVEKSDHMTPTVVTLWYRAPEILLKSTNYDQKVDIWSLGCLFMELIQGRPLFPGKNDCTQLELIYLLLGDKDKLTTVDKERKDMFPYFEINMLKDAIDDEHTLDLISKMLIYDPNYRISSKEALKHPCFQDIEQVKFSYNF
Sequence of Calcium-dependent protein kinase 4 (Plasmodium falciparum (isolate 3D7)) (Q8IBS5 whole entry, looked up): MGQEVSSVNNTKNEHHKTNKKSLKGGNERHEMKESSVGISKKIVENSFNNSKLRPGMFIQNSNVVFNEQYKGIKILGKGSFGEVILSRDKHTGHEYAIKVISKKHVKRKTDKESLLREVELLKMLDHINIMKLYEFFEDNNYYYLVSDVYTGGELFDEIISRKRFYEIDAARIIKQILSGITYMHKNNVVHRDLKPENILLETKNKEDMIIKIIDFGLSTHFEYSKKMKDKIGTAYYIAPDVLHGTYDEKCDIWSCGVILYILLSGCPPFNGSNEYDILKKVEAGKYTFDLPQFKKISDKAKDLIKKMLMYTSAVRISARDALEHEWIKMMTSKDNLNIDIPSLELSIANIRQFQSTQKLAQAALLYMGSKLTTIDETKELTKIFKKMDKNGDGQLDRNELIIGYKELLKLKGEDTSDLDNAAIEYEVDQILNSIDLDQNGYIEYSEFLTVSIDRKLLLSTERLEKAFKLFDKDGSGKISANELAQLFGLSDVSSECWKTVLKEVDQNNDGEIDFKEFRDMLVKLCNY

As to `O=C(Nc1ccc(-c2cccc(-c3nc4ccc(F)cc4[nH]3)c2)cc1)Nc1ccc(Cl)c(Cl)c1`, the growth inhibition in test [1] was 24%; in test [4], 99% (active). Also, the inhibition in test [2] is 68% (active); in test [3], 3%. The outcome in test [5], in test [6], in test [7] and in test [8] was inactive.
Regarding `COc1ccc(N2CCN(CCc3ccc(NC(=O)c4ccc([N+](=O)[O-])cc4)cc3)CC2)c(OC)c1`, the growth inhibition in test [1] was 0%; in test [4], 83% (active). Further, the inhibition in test [2] was 45%; in test [3], 1%. In addition, the outcome in test [5], in test [6], in test [7] and in test [8] was inactive.
For `CCCc1cc(NC2CCN(C)CC2)nc(Nc2cccc(OC)c2)n1`, the growth inhibition was 28% in test [1] and 100% (active) in test [4]. For the same compound, the results for the inhibition in test [2] and in test [3] were 31% and -3%, respectively. In addition, the outcome in test [5], in test [6], in test [7] and in test [8] was inactive.
Regarding `CN(C)c1ccc(CN2CCC(NC(=O)c3ccc(-c4cccc(F)c4)s3)CC2)cc1`, the growth inhibition in test [1] was 18%; in test [4], 91% (active). Further, the inhibition is 55% (active) in test [2] and -1% in test [3]. In addition, the outcome in test [5], in test [6], in test [7] and in test [8] was inactive.
For the compound `CCCNc1nc(Nc2ccccc2C)nc2ccccc12`, the growth inhibition in test [1] is 64% (active); in test [4], 95% (active). In addition, the inhibition in test [2] was 13%; in test [3], 1%. Also, the result in test [5], in test [6], in test [7] and in test [8] was inactive.
For the compound `O=C(CCC1CCCC1)N(Cc1ccc(-c2ccc(CNCCc3ccccn3)cc2)cc1)CC1CCCCN1` (configuration not stated), the growth inhibition in test [1] was 69% (active); in test [4], 95% (active). Besides, the values for the inhibition in test [2] and in test [3] were 32% and 0%, respectively. Besides, the result in test [5], in test [6], in test [7] and in test [8] was inactive.
On to `COc1ccc(C(O)CNC(C)CCc2ccccc2)cc1C(F)(F)F` (configuration not stated), for which the growth inhibition in test [1] was 100% (active); in test [4], 99% (active). Further, the figures for the inhibition in test [2] and in test [3] were 3% and 1%, respectively. For the same compound, the result in test [5], in test [6], in test [7] and in test [8] was inactive.
Take `CCCNC(=O)Nc1cc2cc(-c3cccc(CN4CCCCC4)c3)ccc2n2c(C)nnc12`: the growth inhibition is 50% (active) in test [1] and 100% (active) in test [4]. Also, the results for the inhibition in test [2] and in test [3] were 60% (active) and 0%, respectively. The result in test [5], in test [6], in test [7] and in test [8] was inactive.
In the case of `CCNc1cc(C(=O)N[C@@H](Cc2ccccc2)[C@H](O)CNC2CCC(F)(F)CC2)c(F)c(N2CCCCS2(=O)=O)c1`, the growth inhibition in test [1] is 97% (active); in test [4] it was 100% (active). Moreover, the inhibition in test [2] was -5%; in test [3] it was -1%. Also, the result in test [5], in test [6], in test [7] and in test [8] was inactive.
Consider `COc1ccc2nccc([C@@H](O)CN3CCC(NCc4nc5cc(F)ccc5o4)CC3)c2c1`, for which the growth inhibition in test [1] was 12%; in test [4], 102% (active). Besides, the results for the inhibition in test [2] and in test [3] were 14% and -8%, respectively. Also, the result in test [5], in test [6], in test [7] and in test [8] was inactive.
For `CC(CN(C)C)C(=O)Nc1cccc(-c2ccc(-c3nc4ccc(F)cc4[nH]3)cc2)c1` (configuration not stated), the values for the growth inhibition in test [1] and in test [4] were 100% (active) and 101% (active), respectively. For the same compound, the inhibition in test [2] is 11%; in test [3], -1%. In addition, the outcome in test [5], in test [6], in test [7] and in test [8] was inactive.
Consider `Cc1noc(C)c1-c1cccc(CNCc2cccc(-c3cccc(-c4nc5ccc(C(F)(F)F)cc5[nH]4)c3)c2)c1`, for which the growth inhibition in test [1] was 95% (active); in test [4], 101% (active). Further, the inhibition in test [2] was 18%; in test [3], 5%. In addition, the result in test [5], in test [6], in test [7] and in test [8] was inactive.
Consider `CCOC(=O)NC1=NC(C)(C)N(OCc2ccc(Cl)c(Cl)c2)C(NC(=O)OCC)=N1`, for which the growth inhibition in test [1] is 4%; in test [4], 98% (active). The inhibition in test [2] was 65% (active); in test [3], 2%. Moreover, the result in test [5], in test [6], in test [7] and in test [8] was inactive.
Turning to `Oc1c(C(Nc2ccccn2)c2ccc(Cl)cc2Cl)ccc2cccnc12` (configuration not stated), the growth inhibition in test [1] is 60% (active); in test [4] it was 88% (active). In addition, the results for the inhibition in test [2] and in test [3] were 42% and 1%, respectively. Moreover, the outcome in test [5], in test [6], in test [7] and in test [8] was inactive.
On to `CCc1ccc(C(=O)NC(=O)c2ccccc2O)cc1`, for which the results for the growth inhibition in test [1] and in test [4] were 84% (active) and 95% (active), respectively. Besides, the figures for the inhibition in test [2] and in test [3] were -4% and 1%, respectively. The outcome in test [5], in test [6], in test [7] and in test [8] was inactive.
`Cc1cc(F)ccc1-c1nc(NCCCNCCc2ccccc2)nc2c1ccc(=O)n2-c1c(F)cccc1F`: the growth inhibition in test [1] and in test [4] was 100% (active) throughout. The inhibition in test [2] is 36%; in test [3], -6%. Also, the outcome in test [5], in test [6], in test [7] and in test [8] was inactive.
On to `COc1ccccc1-n1c(SCC(=O)Nc2ccccc2F)nc2cccnc21`, for which the values for the growth inhibition in test [1] and in test [4] were 88% (active) and 96% (active), respectively. The inhibition in test [2] was -21%; in test [3], 0%. The outcome in test [5], in test [6], in test [7] and in test [8] was inactive.
For the compound `O=C(O)/C=C/c1cccc(F)c1F`, the figures for the growth inhibition in test [1] and in test [4] were 1% and 96% (active), respectively. The inhibition is 58% (active) in test [2] and -1% in test [3]. In addition, the outcome in test [5], in test [6], in test [7] and in test [8] was inactive.
Take `Fc1ccc2nc(-c3ccc(-c4ccc(CNCc5cnn(-c6ccccc6)n5)cc4)cc3)[nH]c2c1`: the growth inhibition was 47% in test [1] and 98% (active) in test [4]. Besides, the inhibition was 41% in test [2] and 1% in test [3]. Further, the result in test [5], in test [6], in test [7] and in test [8] was inactive.
